Drawing on PubChem BioAssay AID682 (University of Pittsburgh Molecular Library Screening Center, 2007), this text covers EC50 for two compounds.

A short description of this experiment: H2O2 producers via compound redox cycling – biochemical, 0.5 mM DTT, Cdc25B catalytic domain, artefact control, dose response (AID 682). The note with it: cell-free redox cycling H2O2 generation.

Structures are written as SMILES. Some of the results follow. Unmarked numbers belong to inactive results. Rule as the data show it: active = EC50 below about 30 µM; inactive = the rest.

Regarding `COc1cccc2c(C)c(C(=O)O)[nH]c12`, the EC50 was over 50 µM.
Consider `c1ccc(CSc2nnc(-c3ccco3)c(-c3ccco3)n2)cc1`, for which the EC50 is over 50 µM.
